Experimental data: PubChem BioAssay (NCATS)
Several values for one entry are separate records, joined by “and”; a condition that tells them apart may be missing. Identical values can stand only once. Records with an inconclusive call do not appear. Unmarked numbers belong to inactive results. Activity calls are given as the source filed them. The call rests on the fitted dose curve; in most records, active means well fitted cell-killing curve with a large enough effect; inconclusive means small, poorly fitted or top-dose-only effect; inactive means flat fitted curve, though single readings scatter.

Assays:
[1] = Cellular viability qHTS for adrenocortical cancer (ACC) cell line SW-13 (AID 1963989); conditions: SW-13 ACC cells viability, CellTiter-Glo, 48 h; activity (max response): stronger effect = lower value; further: nearly all actives have a fitted effect of over 65% in size;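 on activity (max response): cells grown in serum-free medium with ITS supplement; on the % scale 0 is the no-effect control and ±100 the full control effect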
Method in brief: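 Here, serum-free SW-13 cultures were dosed up to 46 uM. Following 48 h, ATP-dependent luminescence (CellTiter-Glo) reported viable cells, and logistic modeling produced IC50 values.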

[2] = Cellular viability qHTS for adrenocortical cancer (ACC) cell line NCI-H295R (AID 1963990); conditions: CellTiter-Glo ATP luminescence, 48 h; series mostly up to 46.1 µM; further: nearly all actives have a fitted effect of over 60% in size;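 on activity change, negative = viability loss: 0% = DMSO only wells and -100% = full killing with cytotoxic reference compound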
Method in brief: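 Viability of NCI-H295R after 48 h of treatment (final up to 46 uM) measured through cellular ATP luminescence.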
Potency means the concentration at half of the fitted maximal effect.

SMILES | Potency [1] | Potency [2] | activity (max response) [1] | activity change, negative = viability loss [2]
COCCNCc1ccc(-c2cc3nccc(Oc4ccc(NC(=O)C5(C(=O)Nc6ccc(F)cc6)CC5)cc4F)c3s2)nc1 | 3.55 µM (active) | 3.16 µM (active) | – | –
Nc1ccc(O)cc1 | – | inactive | 0.149% | –
CCc1cc2cc(OC)c(OC)cc2c(Cc2ccccc2)n1 | – | inactive | -5.12% | –
Fc1ccc(-c2nc(-c3ccccc3F)[nH]c2-c2ccncc2)cc1 | – | inactive | -20.2% | –
CC(=O)Oc1cccc2c1C(=O)c1c(OC(C)=O)cc(C(=O)O)cc1C2=O | – | inactive | -7.7% | –
CN1CCC(=C2c3ccccc3CCc3cccnc32)CC1 | – | inactive | 5.98% | –
COC1=C2C[C@H](C)C[C@H](OC)[C@H](O)[C@@H](C)/C=C(/C)[C@H](OC(N)=O)[C@@H](OC)/C=C\C=C(\C)C(=O)NC(=CC1=O)C2=O | – | inactive | -3.63% | –
O=C1NC(=O)/C(=C/c2ccc(-c3ccc(F)cc3O)o2)S1 | 28.2 µM (active) | 25.1 µM (active) | – | –
CCCC(=O)OC[C@@H](OC(=O)CCC)[C@@H](OC(=O)CCC)[C@H](Cn1c2nc(=O)[nH]c(=O)c-2nc2cc(C)c(C)cc21)OC(=O)CCC | – | inactive | -8.77% | –
CS(=O)(=O)c1ccc([C@@H](O)[C@@H](CF)NC(=O)C(Cl)Cl)cc1 | – | inactive | -12.7% | –
CS(=O)(=O)N1CCN(Cc2cc3nc(-c4cccc5[nH]ncc45)nc(N4CCOCC4)c3s2)CC1 | 17.8 µM (active) | 2.24 µM (active) | – | –
O=C1CN(/N=C/c2ccc([N+](=O)[O-])o2)C(=O)N1 | – | 18.4 µM (active) | -20.9% | –
Cc1c(Cn2ccnc2)c2ccccc2n1CCC(=O)O | – | inactive | 15.3% | –
CC#Cc1cncc(-c2ccc3c(c2)[C@@]2(N=C(C)C(N)=N2)C2(CCC(OC)CC2)C3)c1 (stereo not given in full) | – | inactive | -4.31% | –
Cc1ccc(/C(=C\CN2CCCC2)c2ccccn2)cc1 | – | inactive | 2.73% | –
COCCOC(=O)C1=C(C)NC(C)=C(C(=O)OC(C)C)C1c1cccc([N+](=O)[O-])c1 (stereo not given) | – | inactive | 7.46% | –
CCc1oc2ccccc2c1C(=O)c1cc(I)c(O)c(I)c1 | 5.8 µM (active) | 6.51 µM (active) | – | –
CCCN1C[C@H](CSC)C[C@@H]2c3cccc4[nH]cc(c34)C[C@H]21 | – | inactive | -4.04% | –
COc1ccc(Cl)cc1-c1cc(=O)[nH]c(=S)n1CC(N)=O | – | inactive | -3.52% | –
O=C1[C@@H]2[C@H]3CC[C@H](C3)[C@@H]2C(=O)N1CCCCN1CCN(c2ncccn2)CC1 | – | inactive | 6.58% | –
CC(C)C(N)C(=O)OCC(CO)OCn1cnc2c(=O)[nH]c(N)nc21 (stereo not given) | – | inactive | -23% | –
N#C[C@@H]1C[C@@H]2C[C@@H]2N1C(=O)[C@@H](N)C12CC3CC(CC(O)(C3)C1)C2 | – | inactive | 7.26% | –
CCCc1c(OCCCCc2nn[nH]n2)ccc(C(C)=O)c1O | – | inactive | -4.43% | –
CCN(CCCCOC(=O)c1ccc(OC)c(OC)c1)C(C)Cc1ccc(OC)cc1 (stereo not given) | – | inactive | -18.6% | –

SMILES | Potency [1] | Potency [2] | activity (max response) [1] | activity change, negative = viability loss [2]
NC(N)=NCCN1CCCCCCC1 | – | – | 5.33% | 7.14% [at 0.587 µM]
c1ccc(-c2nc[nH]c2-c2ccccc2)cc1 | – | inactive | -22.8% | –
Cc1cc2c(OCC(CNC(C)(C)C)OC(=O)c3ccccc3)cccc2[nH]1 (stereo not given) | – | inactive | 7.67% | –
Cn1cc(-c2nc(N[C@@H]3CCCC[C@@H]3N)c(F)c3c2C(=O)NC3)cn1 | – | – | 8.72% | 0.124% [at 3.81 µM]
CCc1cc2c(c(OCC(F)(F)F)c(C(=O)NC3CCN(C(=O)CO)CC3)n2C)c(=O)n1CC(=O)c1ccccc1 | – | inactive | -16.3% | –
O=c1[nH]nc2c3c(cccc13)NC(CN1Cc3ccccc3C1)=N2 | – | inactive | -23.2% | –
C=CCOc1cc(Cl)ccc1C(=O)NCCN(CC)CC | – | inactive | -0.164% | –
CCNC(=O)[C@H]1O[C@@H](n2cnc3c(N)nc(NCCc4ccc(CCC(=O)O)cc4)nc32)[C@H](O)[C@@H]1O | – | inactive | -2.22% | –
O=C(CCCc1ccc2cccnc2n1)NCc1cc(-c2ccc(F)c(C(F)(F)F)c2)no1 | – | inactive | 1.37% | –
CC[N+](C)(CC)CCOC(=O)C(O)(c1ccccc1)C1CCCCC1 (stereo not given) | – | inactive | 7.72% | –
Cc1nnc(C(C)C)n1C1CC2CCC(C1)N2CCC(NC(=O)C1CCC(F)(F)CC1)c1ccccc1 (stereo not given) | – | inactive | -4.92% | –
C[C@]12CC[C@@H]3c4ccc(O)cc4CC[C@H]3[C@@H]1C[C@@H](O)[C@@H]2O | – | inactive | -7.09% | –
C[C@@H]1O[C@@H](O[C@@H]2\C=C/C=C\C=C/C=C\C[C@H](C)OC(=O)/C=C\[C@H]3O[C@@H]3C[C@H](O)C[C@]3(O)C[C@@H](O)[C@@H](C(=O)O)[C@H](C2)O3)[C@H](O)[C@H](N)[C@@H]1O | – | inactive | 8.59% | –
Cn1c(=O)c(Oc2ccc(F)cc2F)cc2cnc(NC3CCOCC3)nc21 | – | inactive | -3.03% | –
CC(C)C[C@H](CC(=O)O)C(=O)N[C@@H](Cc1c[nH]c2ccccc12)C(=O)N[C@@H](C)c1ccccc1 | – | inactive | 0.614% | –
Nc1c(I)cc(I)c(C(=O)N(CCC(=O)O)c2ccccc2)c1I | – | inactive | -3.73% | –
C/C(=C1\CCOC(=O)S1)N(C=O)Cc1cnc(C)nc1N | – | inactive | -4.19% | –
NCc1ccccc1Sc1ccccc1CO | – | inactive | -6.09% | –
OC[C@H]1O[C@@H](Oc2cc(O)cc(/C=C/c3ccc(O)cc3)c2)[C@H](O)[C@@H](O)[C@@H]1O | – | inactive | 7.59% | –
COC(=O)C1=C(C)NC(C)=C(C(=O)OCC(C)=O)C1c1ccccc1[N+](=O)[O-] (stereo not given) | 16.4 µM (active) | 6.51 µM (active) | – | –
COCCCc1sc(-c2ccccc2)nc1C(=O)Nc1ccccc1-c1nc2cc(CN3CCCC3)cnc2s1 | – | inactive | -19.6% | –
Cc1c(I)c(=O)n(-c2ccccc2)n1C | – | inactive | 0.251% | –
CC(C)(Cc1c[nH]c2ccccc12)NCC(O)COc1ccccc1C#N (stereo not given) | – | inactive | -3.72% | –
COc1ccc2[nH]c(S(=O)Cc3ncc(C)c(OC)c3C)nc2n1 (stereo not given) | – | inactive | 4.99% and -14.4% | –

SMILES | Potency [1] | Potency [2] | activity (max response) [1] | activity change, negative = viability loss [2]
Cc1nc([N+](=O)[O-])cn1-c1ccc([N+](=O)[O-])cc1 | – | inactive | -2.45% | –
CCS(=O)(=O)c1ccc2oc(-c3ccc4ccccc4c3)nc2c1 | – | inactive | 1.49% | –
CC(C)C[C@@H]1[C@H](c2ccccc2)OC(=O)N1CCCN1CCCCCC1 | – | inactive | -14.7% | –
C[C@@H]1CCN(C(=O)CC#N)C[C@@H]1N(C)c1ncnc2[nH]ccc12 | – | inactive | -8.3% | –
Cc1ccc(-c2ccc(C)cn2)nc1 | – | inactive | -26.3% | –
Cn1cc(S(C)=O)c(=O)c2ccc(F)cc21 (stereo not given) | – | inactive | 8.71% | –
O=C(Nc1ccccc1)Nc1ccc(-c2ccc(C(=O)[C@@H]3CCC[C@H]3C(=O)O)cc2)cc1 | – | inactive | -19.9% | –
Cn1c(-c2ccccc2C(F)(F)F)nnc1C12CCC(c3noc(C4CC(F)(F)C4)n3)(CC1)CC2 | – | inactive | -6.22% | –
COc1ccc2c(c1)c(CC(=O)OC/C=C(\C)CC/C=C(\C)CCC=C(C)C)c(C)n2C(=O)c1ccc(Cl)cc1 | – | inactive | 2.52% | –
CC1(N)CCN(c2cnc(-c3cccc(Cl)c3Cl)c(N)n2)CC1 | – | inactive | -1.73% | –
CC(=O)Oc1ccc(C2(c3ccc(OC(C)=O)cc3)C(=O)Nc3ccccc32)cc1 | – | inactive | -6.19% | –
O=C(OCC(COC(=O)c1cccnc1)(COC(=O)c1cccnc1)COC(=O)c1cccnc1)c1cccnc1 | – | inactive | -1.24% | –
C[C@@H]1C[C@H]2[C@@H]3CCC4=CC(=O)C=C[C@]4(C)[C@@]3(F)[C@@H](O)C[C@]2(C)[C@H]1C(=O)CO | – | inactive | 1.09% | –
COc1c(C)cc(NC(=O)c2nn(Cc3ccc(F)cc3)c3c2CN(C(=O)c2ccc[nH]2)C[C@]3(C)C(N)=O)cc1C | – | inactive | -5.75% | –
CCOc1cc(/C=C2/C(=O)N(c3ccccc3)N=C2C)cc(Cl)c1OCC(=O)OC | – | inactive | -5.72% | –
CCN(CC)CCOc1ccc(C(O)(Cc2ccc(Cl)cc2)c2ccc(C)cc2)cc1 (stereo not given) | 20.6 µM (active) | 16.4 µM (active) | – | –
C[N+]1(C)CCC(OC(=O)C(O)(c2ccccc2)C2CCCC2)C1 (stereo not given) | – | inactive | 7.55% | –
CO[C@@]1(NC(=O)CSCC#N)C(=O)N2C(C(=O)O)=C(CSc3nnnn3C)CS[C@@H]21 | – | inactive | 9.84% | –
CCOc1ccc(-n2c([C@@H](C)N(Cc3cccnc3)C(=O)Cc3ccc(F)c(C(F)(F)F)c3)nc3ncccc3c2=O)cc1 | – | inactive | -7.78% | –
CCN(CC)CCNC(=O)c1c(C)[nH]c(/C=C2\C(=O)Nc3ccc(F)cc32)c1C | 18.4 µM (active) | 13 µM (active) and 15.8 µM (active) | – | –
CCCCOCCOCCOCc1cc2c(cc1CCC)OCO2 | – | inactive | 0.496% and -9.13% | –
CCc1ccc(/C=C2/SC(=S)NC2=O)cc1 | 25.1 µM (active) | 17.8 µM (active) | – | –
